Experimental data taken from the supplement of paper PMC3334620.
In all, about 33,000 sequences were measured (“E-score (-0.5 to 0.5)”: median about -0.016, highest 2% from about 0.31 on). The entries come from a sample that favours the highest values as a whole.

The sequences below were run against Cst6 (UniProt P40535) (assay: PBM E-score (8-mer binding enrichment) (E-score (-0.5 to 0.5)); higher = stronger / more preferred TF binding). Settings: protein concentration: 200 nM; construct: GST-DNA-binding domain.
Experimental: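 Universal 'all 10-mer' protein binding microarrays (Agilent AMADID 015681) probed with GST-tagged S. cerevisiae TFs (full-length or DBD) made by in vitro transcription/translation (PURExpress), about 100-200 nM. Bound TF was detected with fluorescent anti-GST. Each ungapped 8-mer (which stands for itself and its reverse complement) is scored by the PBM enrichment score (E-score), a modified Wilcoxon-Mann-Whitney statistic from -0.5 to +0.5, computed with the Universal PBM Analysis Suite. Scale: above 0.35 generally sequence-specific binding.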

Chain of UniProt P40535 (P40535 whole entry, the tested form may be a part): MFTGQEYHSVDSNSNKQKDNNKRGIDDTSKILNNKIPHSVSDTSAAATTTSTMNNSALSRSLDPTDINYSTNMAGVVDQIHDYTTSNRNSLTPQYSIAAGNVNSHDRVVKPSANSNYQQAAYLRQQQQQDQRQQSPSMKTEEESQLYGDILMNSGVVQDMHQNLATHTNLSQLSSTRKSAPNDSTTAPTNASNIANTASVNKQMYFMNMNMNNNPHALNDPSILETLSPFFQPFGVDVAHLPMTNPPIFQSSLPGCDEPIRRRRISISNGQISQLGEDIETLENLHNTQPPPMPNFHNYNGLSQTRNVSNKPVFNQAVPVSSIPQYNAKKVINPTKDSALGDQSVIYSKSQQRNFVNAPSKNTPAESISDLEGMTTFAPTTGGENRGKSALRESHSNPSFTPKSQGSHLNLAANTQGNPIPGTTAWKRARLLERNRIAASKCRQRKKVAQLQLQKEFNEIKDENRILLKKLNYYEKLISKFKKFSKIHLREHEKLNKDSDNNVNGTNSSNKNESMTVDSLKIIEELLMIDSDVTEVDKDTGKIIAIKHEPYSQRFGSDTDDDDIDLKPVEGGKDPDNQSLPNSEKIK

Sequence	PBM E-score
AATGACGG	0.35
CTGGTGTC	-0.119
ATTACACC	0.089
CTGACGAA	0.29
CGTAAAGA	0.167
AGGCGGTA	-0.225
ATTCTGCC	0.124
ACTACACA	0.17
CCTAACAG	0.00445
GTGCGGCA	0.311
ATCATGAA	0.17
AGTACGTG	-0.125
CGTGATGA	0.297
CGCGGCAC	0.324
AAATTACG	0.336
CTTCCTGA	0.112
GAAAATTA	0.195
TAAATAAA	0.289
CCATTACA	0.225
CACGTAAA	0.181
AAAATCGG	-0.00802
ATCATTGG	0.194
AATATATT	0.355
CCGGCACA	-0.136
GATGACCC	-0.0821

Sequence	PBM E-score
ATATGACG	0.472
CGCTGACA	0.166
CCATTGCC	0.0353
CCCCATTA	-0.257
CTCTGAAA	-0.0419
CATATGAG	0.0643
CGCGCGGA	0.131
CGCCATGC	0.0733
AGCCGATA	-0.0664
AATATTGT	0.306
CCGGGTTA	-0.281
AGAATGAA	0.207
ATGACCTG	0.0198
AGGATCAG	-0.266
AACGCAAG	0.00296
AATTAAAA	0.187
CGTCACAA	0.4
AGATTACC	0.144
GCCGCGGA	0.0146
AGGCGTGG	-0.196
CTTCCCGA	-0.0284
ACGCCACG	0.0785
CACATCAC	0.217
AACATCAG	0.183
TCTCGTCA	0.329

Sequence	PBM E-score
GGACGAAA	0.0732
GCCTTAAA	0.151
GAACGGTC	-0.223
ATAATGGA	0.109
CGTATTTA	0.358
CCGATCTA	-0.27
TGCGTCCA	-0.0683
GCATATAA	0.166
TGACGAAA	0.477
GAAATAAC	0.148
GGAGGCGA	-0.154
AGCGCCGG	-0.102
ACTGCGTC	0.147
ACACGTCA	0.481
ACTATGTC	0.0789
CTGACCTC	0.0456
ACTTAGCA	-0.0634
TCATGTCA	0.382
ATTACGAA	0.305
ATCATCAC	0.341
GGTCACCA	-0.148
TCTAACCA	0.057
CGTGACCA	-0.0809
AGCCTGAA	-0.0532
ATGACCTA	0.346

Sequence	PBM E-score
CAATATGA	0.245
ATCCTATC	-0.0914
GAGACACA	-0.0694
ATGTCACA	0.375
CACACAAA	0.165
CGACAGAG	-0.315
CGCCGAGC	0.0842
TGACATCA	0.496
TCCCGTCA	0.0641
AGGCGACT	-0.103
TCGCCAGA	-0.0255
CGGATGAG	-0.135
AAAACCGA	0.0246
AAGTAAGC	0.0657
TTAGGCAA	-0.00879
GGACGGCA	0.25
AAGTGAAG	-0.0822
CTGTCGCA	-0.146
ACGGCGTG	0.314
GGGACGCA	-0.173
CCTTACCA	-0.119
CAAACCCC	-0.178
CTCATATA	-0.0189
TCGGCTCA	-0.0753
AACGCCGG	-0.138

Sequence	PBM E-score
CCTCATGC	-0.15
ATCATCTA	0.151
CTAGGATA	-0.125
GGCCGCTA	-0.232
GCCGGAGC	-0.249
GACGAAAA	0.329
GAAACCTA	-0.148
AACGGTTG	0.0747
ATCAGACA	-0.00162
ATAACGTA	0.398
CAACGTCC	-0.263
CCGTACTC	-0.113
TAATATTA	0.391
ATTGATGA	0.296
GTAATGAA	0.268
AATGACCG	0.178
TCTCGGCA	-0.0951
CCCAGGAA	-0.176
TATGTCAA	0.378
ATTTCACG	-0.00077
ACTGTCAC	0.141
ATACCACG	0.128
ACACGGCG	0.394
AACGTCTC	-0.0757
AACTGAAG	0.0725

Sequence	PBM E-score
ATATTCGA	-0.111
CAAATGAC	0.248
CATCGCAG	-0.135
AATCATCA	0.308
AGCTGAGA	-0.101
ATATCATA	0.315
ATGTGACC	0.0452
ATTTTATG	0.248
GCGTATTA	0.0768
GACGAGAA	0.242
ACGACGGA	0.0762
GCGGCAGC	-0.104
GATACGCA	0.0359
GATGCACC	-0.163
CGTCATTC	0.467
CAAGCGAG	-0.00525
CATCCAGC	-0.0585
CTCCCACC	-0.335
AGTCGTAT	-0.0183
AAATTATT	0.314
GGCACGCA	-0.0289
CTGGACTA	-0.267
AAATACAA	0.321
AGGGCTAG	-0.242
ACCTCAGT	0.013

Sequence	PBM E-score
GACAGAAC	0.0521
CCGGCGTC	-0.0641
TGGTGACA	0.378
CATACGAA	0.154
AGAGGTAA	-0.119
ATGACAGA	0.243
AGTACATC	-0.0114
ATTACGTA	0.49
GCGGTGCC	-0.0111
ATACGTAT	0.376
CGTAAACA	0.262
AATGACGA	0.451
CGCATCCG	-0.0682
ACGTTATA	0.31
CTCACGTA	-0.00865
AACGTTGC	-0.0467
ACAATTAA	0.319
GTAATGAC	0.377
GAAGAACC	-0.119
TCCATAAA	0.123
AGCGGAAT	-0.0286
ACGCTGGC	-0.207
AGCATCAC	0.0541
AGGTCACC	0.0958
GGGTCATA	-0.0664

Sequence	PBM E-score
ATCATTTA	0.335
GTGACCTA	0.192
AAACGGCT	0.105
AGGTGACA	0.278
GCCGTGAC	0.341
CGTCGGAC	-0.178
ACGATCAA	0.135
ATTAAAAG	0.173
ATATAATA	0.31
AAATTATC	0.308
ACGTAGCC	-0.0377
AAGTAAAA	0.148
GTCCCATA	-0.14
CCACGGCC	-0.0591
GCTTAGAC	-0.195
CAATACAA	0.15
ACGACGAC	-0.0559
AGATGTCA	0.298
ATGTCAGG	0.176
AATTACAC	0.116
ATACATAA	0.258
GATAAGAA	0.291
CAGGGTGG	-0.23
AAGGAGAG	-0.258
ACACACAG	0.107

Sequence	PBM E-score
AGTACCTA	0.00893
ACCATCTA	-0.207
AGCGCGGC	0.115
GATGACTA	0.171
TATAAGAA	0.125
CAATGACC	0.148
GACTTGAA	-0.171
CTGACAGC	-0.148
TACGTTAA	0.189
ATGACGCA	0.485
CCCGTCAA	-0.228
CATTTCCA	0.143
AACAAGTT	0.0438
CGACAACA	0.243
AAACGTAA	0.365
CACGTTAC	0.143
TATCATGA	0.186
CATGATGC	0.28
AATTATTC	0.219
ACGCGGCT	0.248
AATGACAA	0.267
CGTATTGC	0.0567
CTCCGTAA	-0.0462
CTGCCGTC	0.0959
CGGTGACC	0.115

Sequence	PBM E-score
CAGACCCC	-0.316
CACAGATG	0.0492
CGCAGTAG	-0.101
TACCCGAA	-0.133
ATAAGTAA	0.164
AATGATGG	0.186
CCGTATGA	0.226
ATCGATAC	0.171
CCGTCGAA	0.0203
CCGTCAGG	-0.107
AAAGCTTC	-0.172
ATTACGCG	0.326
GCGTAACC	0.14
ATACCATC	0.00666
ACTACGTA	0.343
CATCCGCG	0.151
CATGCGGA	-0.0527
ACTCCGAA	-0.169
GCGTTATA	0.0248
AATTGCGC	0.309
CCGCTTGA	0.0541
ACGGCGTC	0.347
AACAATAC	0.156
ATAGCTAT	-0.0877
ACGCCGTG	0.383

Sequence	PBM E-score
CATCATGG	0.249
ACGATGTC	0.0231
GTGTCAGA	-0.0004
CAGGCGTC	-0.00038
TACATTAA	0.19
CAACAGCA	0.00053
GTCACTGA	0.281
TAACCACA	0.0592
CAATTACG	0.346
CAGCGTCA	0.279
CCATATAA	0.105
AGGGACAT	-0.181
AGACGGCG	0.305
CCCTAACA	0.127
CGGGTTCA	-0.134
AATACGGG	-0.0401
CTTCACAA	-0.0895
CACACGGC	0.293
CTTGCAGA	-0.138
ATTAAAAC	0.213
AGTATGAC	0.354
CTGTAATA	0.108
GGAGGTAA	-0.0533
ACGTATAT	0.237
ACGCGGCG	0.363

Sequence	PBM E-score
AATCACTA	0.159
AAACGTCT	0.14
TGCGTAAA	0.218
CTCGTCAC	0.349
GTGCGTCA	0.432
TGCTAGCA	0.0927
GGTGCGTA	-0.062
GCACGGCA	0.353
ACCTAGGG	-0.159
AGATGATG	0.346
GGTCACAA	-0.0375
AATATGTG	0.25
TCAACCCA	-0.0214
CGCATAAG	0.102
ATGATGCG	0.296
CTATGACA	0.264
ACAACCAC	0.133
ATAATTAT	0.342
CGTATGAG	0.133
GGATCTAA	-0.0815
CCGTGACC	-0.145
GATAATCA	0.131
CACGCATA	-0.215
CTCATGAA	0.158
ACAGCCCC	-0.228

Sequence	PBM E-score
GTGACGGA	0.352
CCTCATCC	-0.272
CGCCAGCC	-0.193
AGCCCCAC	-0.161
ATCACCAC	0.244
AAAATCTC	0.0464
ACATCACA	0.328
GTGCATCA	0.0738
ACTACCTA	0.0222
ATCAGTTC	-0.0191
ATATATTA	0.336
GTCACTCA	0.315
AAATATCA	0.139
CCGTCAGC	0.0302
GCACCTGC	-0.114
AGCGTCAA	0.269
CCGTAAAA	0.0767
AAACTAGT	0.062
ATACGTCA	0.494
CGACGGGC	0.0567
CCATTACC	-0.00808
CATGAAAG	0.082
AAATGATG	0.332
ACTCACCA	0.043
CTCGCTAA	0.0589

Sequence	PBM E-score
GCAAATGC	0.0351
CGCAATTA	0.18
ACCTTTTC	-0.133
GGTTGCAC	-0.136
CTCATCGC	-0.0477
ACTTCGTA	-0.0634
AGTAATGC	0.0951
GCGTCACC	0.448
CTCTATTA	0.0287
AAAGCCCA	6e-05
GGGGTAAA	0.0414
GTCATAAA	0.331
TACTGGCA	-0.0625
GCACGTAC	-0.00487
CTAGTCAA	-0.127
CACGCGGC	0.279
ACGTAAGT	0.422
TGCGTCAA	0.318
AGCCGGGC	-0.185
ACTAATTA	0.351
AGGTTCGC	-0.315
TAACAAAA	0.353
CATGACAA	0.14
ATGTTCGA	0.0764
